Our source for the inhibition values is PubChem BioAssay AID1866 (The Scripps Research Institute Molecular Screening Center, 2009).

In all, about 1,300 compounds went through this assay and about 40 (3%) were called active. The list is a sample of the results. Values without a mark were called inactive.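 How the source made its calls: active means inhibition above that campaign's mean inhibition plus 3 SD (cut at about 0.46% in these data); inactive means the rest.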

Broadly, the inhibition is the relative decrease from the control value, in per cent.

Sequence of Beta-lactamase TEM (Escherichia coli) (P62593 whole entry, looked up): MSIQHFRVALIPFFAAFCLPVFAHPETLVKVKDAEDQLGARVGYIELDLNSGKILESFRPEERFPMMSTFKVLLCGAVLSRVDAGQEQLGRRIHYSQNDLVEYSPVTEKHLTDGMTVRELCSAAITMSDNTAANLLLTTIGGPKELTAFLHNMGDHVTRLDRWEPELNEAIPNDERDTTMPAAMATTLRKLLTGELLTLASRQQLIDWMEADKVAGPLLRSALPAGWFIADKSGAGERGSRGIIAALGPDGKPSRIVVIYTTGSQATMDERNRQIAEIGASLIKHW

The experiment concerns the target Beta-lactamase TEM (Escherichia coli) (UniProt P62593). Nature of the experiment: TEM-1 serine beta-lactamase inhibitors, counter-screen for VIM-2 inhibitor project, biochemical, epi-absorbance, HTS (AID 1866).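 Further: 0% = TEM-1 with DMSO and 100% = TEM-1 with 100 µM potassium clavulanate.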 Particulars: Purified TEM-1, nitrocefin hydrolysis, epi-absorbance fluorescence; at 5.6 µM; hits give high values.
Take `COc1ccc(CCn2c(=N)c(C(=O)NCC3CCCO3)cc3c(=O)n4cccc(C)c4nc32)cc1OC` (centres undefined): the inhibition was -5.02%.

Turning to `Cc1nc2ccccc2c2oc(C(=O)NCCCN3CCC(C)CC3)cc12`, the inhibition is -6.75%.

Consider `CNC(=O)c1ccsc1NC(=O)c1ccc(S(=O)(=O)N2CCOCC2)cc1`, for which the inhibition was -7.75%.

Consider `Fc1ccc(-c2ccc(CNCc3ccccn3)o2)cc1Cl`, for which the inhibition is -5.72%.

With `CCN(CC)c1ccc2cc(C(N)=O)/c(=N\NC(=O)c3ccncc3)oc2c1`, the inhibition was -8.43%.

On to `O=C(COc1cc2oc(=O)c3c(c2cc1Cl)CCC3)NCCCN1CCOCC1`, for which the inhibition was -0.53%.

Regarding `CCN1CCN(CCNC(=O)c2ccc3c(c2)NC(=O)/C(=C\c2ccc(OC)c(OC)c2)S3)CC1`, the inhibition is -9.31%.

For the molecule `COc1ccc(-c2nn3c(-c4ccccc4)nnc3s2)cc1OC`, the inhibition was -11.4%.

As for `CCOC(=O)N1CCN(C(=O)C2CCN(c3ncnc4c3sc3cccc(F)c34)CC2)CC1`, the inhibition was -5.6%.

`CCN(CC)CCOc1ccc2c(c1)C(=NNC(=O)c1ccccn1)c1cc(OCCN(CC)CC)ccc1-2`: the inhibition is -8.91%.

As for `COc1ccc(Nc2cc(C)nc(-n3nc(C)cc3C)n2)cc1`, the inhibition was -7.46%.

Regarding `NC(=O)C1CCN(C(=O)COc2ccc3c4c(c(=O)oc3c2)CCC4)CC1`, the inhibition was -5.63%.

On to `Cn1c(-c2sccc2OCc2cccc(C(F)(F)F)c2)n[nH]c1=S`, for which the inhibition is -7.73%.

In the case of `CCOc1cc(/C=C2\SC(N3CCCCC3)=NC2=O)ccc1O`, the inhibition was -8.67%.

For `COC(=O)c1c(NC(=O)c2ccc(S(=O)(=O)N3CCOCC3)cc2)sc2c1CCN(C(C)C)C2`, the inhibition is -6.47%.

For `Cc1ccc(Cl)cc1-c1ccc(/C=N/n2cnnc2)o1`, the inhibition was -6.18%.

In the case of `CCN1CCCC1CNC(=O)c1cc2c(=O)n(C)c3ccccc3c2n1C` (centres undefined), the inhibition was -6.31%.

As for `COc1ccc(Cc2nnc(NS(=O)(=O)Cc3ccccc3)s2)cc1`, the inhibition is -3.28%.

As to `Cc1cc(NCc2ccco2)n2c(nc3ccccc32)c1C#N`, the inhibition was -6.6%.

For the molecule `CC(=O)c1ccc(-c2ccc(Cn3c(C)nc4cc(N)c(C)nc43)cc2)cc1`, the inhibition was -6.56%.

In the case of `CC(NS(=O)(=O)c1ccccc1)c1n[nH]c(=S)n1-c1ccccc1` (centres undefined), the inhibition is -5.56%.

For the molecule `O=C1Nc2cc(C(=O)N3CCC(N4CCCCC4)CC3)ccc2S/C1=C\c1ccccc1`, the inhibition was -5.79%.

Take `CCc1cc(=O)oc2cc(C)cc(OCC(=O)N3CCC[C@@H]3C(=O)O)c12`: the inhibition is -5.9%.

For `O=C(NC(=S)Nc1ccccc1C(=O)O)c1ccc(-c2ccc(Br)cc2)o1`, the inhibition is -8.31%.
